Measured values: PubChem BioAssay AID485273 (Sanford-Burnham Center for Chemical Genomics, 2010)
The campaign covered roughly 330,000 compounds. About 1,500 (0.45%) were called active. The entries come from a sample that favours actives as a whole. A number with no mark means an inactive call. Rule as the data show it: active = inhibition above about 45% (passing the limit was not always enough); inconclusive = no clear call, values can overlap the other calls.

Biological target: Ubiquitin-conjugating enzyme E2 N (Homo sapiens) (UniProt P61088)
Sequence (P61088 whole entry, looked up): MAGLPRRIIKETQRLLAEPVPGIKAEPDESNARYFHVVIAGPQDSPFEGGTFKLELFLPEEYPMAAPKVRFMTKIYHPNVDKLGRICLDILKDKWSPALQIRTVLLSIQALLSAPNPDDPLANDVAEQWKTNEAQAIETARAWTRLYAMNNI
Assay: blockers of UBC13 ubiquitin chain synthesis – biochemical, TR-FRET, uHTS, primary screen (AID 485273)
Settings: UBC13 polyubiquitin chain formation, at 20 µM, hits give high values

SMILES | inhibition
O=C(COC(=O)/C=C/c1nc2ccccc2s1)Nc1ccccc1Oc1ccccc1 | -4.1%
CCCN1CCn2c3c(c4cc(Br)ccc42)CCCC31 (configuration not stated) | -1.1%
CCN(CC)CCC(c1ccc2c(c1)OCO2)c1c(OC)cc(OC)c2c(-c3ccccc3)cc(=O)oc12 (configuration not stated) | 32.1%
NCC(=O)c1cccc2ccc[n+]([O-])c12 | -7.7%
Cc1cccc(N2CCN(C(C)C(=O)N3CCc4ccccc43)CC2)c1C (configuration not stated) | -1.5%
C=CCN1C(=O)C(Cc2ccc(OCC)cc2)SC1=Nc1ccc(C(=O)O)cc1 (configuration not stated) | 7.8%
CN(CCc1ccccn1)C(=O)c1ccc(OC2CCN(Cc3ccccn3)CC2)cc1 | 1.2%
Cc1ccc(NC(=O)c2cc([N+](=O)[O-])ccc2Cl)c(O)c1 | 2.4%
COC(=O)c1ccc(CSc2ccc3nnc(-c4ccccc4)n3n2)o1 | 14.2%
CC(C)n1cnc2c(Nc3cccc(Cl)c3)nc(N(CCO)CCCO)nc21 | 64.8% (active)
Cc1ccc(C)c(NC(=O)C(c2ccccc2)N2CCN(CC(=O)NC3CC3)CC2)c1 (configuration not stated) | 2.6%
CC1(C)NC(=O)N(CC(=O)Nc2cc(C(F)(F)F)cc(C(F)(F)F)c2)C1=O | 0.4%
Cc1ccccc1C(=O)O | -9%
CC(Oc1ccccc1)C(=O)Nc1oc(-c2ccco2)c(-c2ccco2)c1C#N (configuration not stated) | -15.8%
O=c1cc(CO)oc(C(Nc2cccc(C(F)(F)F)c2)c2ccccn2)c1O (configuration not stated) | 97.1% (active)
O=C(O)c1ccc(F)c(S(=O)(=O)Nc2ccccc2)c1 | 4%
COCCCNC(=O)CC1C[C@H](C(=O)N2CCCCC2)[C@@]2(CCc3ccccc3)c3[nH]c4ccccc4c3CCN2C1=O (some centres not stated) | 14%
CCN(CC)CCNC(=O)c1ccc(NC(=O)c2cc(-c3ccncc3)nc3ccccc23)cc1 | 89.7% (active)
CN(C(=O)CN(CCO)CC(=O)N(C)C(C)(C)Cc1ccccc1)C(C)(C)Cc1ccccc1 | 57.3% (active)
Cc1ccc(N(C(=O)Cc2cccs2)C(C(=O)NCC2CCCO2)c2ccncc2)cc1 (configuration not stated) | -4.7%
C#CCOCCOCCOCCNc1nc(N2CCN(C(=O)CCCCCCCCCCNC(=O)[C@H](CCCCN)n3cc(C)nn3)CC2)nc(N2CCN(C(=O)CCCCCCCCCCNC(=O)[C@H](CO)n3cc(CCCSC)nn3)CC2)n1 | 121% (active)
OCCNc1nc(Nc2ccc(Cl)c(Cl)c2)nc2ccccc12 | 68.2% (active)

SMILES | inhibition
Cc1cc(C)c(SCCc2ccncc2)c(C)c1 | 5.6%
O=C(NCCc1ccc(F)cc1)c1ccc2nccnc2c1 | -9.4%
CN(C)CCNC(=O)/C(=C/c1cccc([N+](=O)[O-])c1)NC(=O)c1ccccc1 | 11.7%
O=C(Nc1ccc(S(=O)(=O)Nc2nccs2)cc1)c1cc(-c2ccncc2)nc2ccccc12 | -11.2%
CCCN1CCN(C(=O)CCCNC(=O)c2ccc(Cl)cc2)CC1 | -6.8%
C#CCOCCOCCOCCNc1nc(N2CCN(C(=O)[C@H](CCCN=C(N)N)n3cc(C(N)[C@@H](C)CC)nn3)CC2)nc(N2CCN(C(=O)[C@H](CO)n3cc([C@@H](N)C(C)C)nn3)CC2)n1 (some centres not stated) | 33.1%
COc1ccccc1N1CCN(C(=O)c2cc(=O)c3cc(C)cc(C)c3o2)CC1 | -5.8%
O=C(CN1C(=O)CCC1=O)Nc1ccc(S(=O)(=O)N2CCOCC2)cc1 | 0.4%
COC(=O)c1ccc(CNC(=O)c2ccc3oc(C(C)C)nc3c2)cc1 | -8.3%
Cc1cccc(C)c1OCC(O)CN1CCCCC1 (configuration not stated) | 11.2%
CN(C(=O)CSc1nnc(-c2ccc(C(C)(C)C)cc2)n1C)C1CCS(=O)(=O)C1 (configuration not stated) | -4.3%
CCCn1c(SCC(=O)Nc2cccc(C(=O)OCC)c2)nnc1-c1ccoc1C | 11.9%
O=C(O)CCn1c(SCc2cc(=O)n3ccccc3n2)nc2ccsc2c1=O | -6.3%
S=c1nc2ccccc2c2nc(-c3cccnc3)[nH]n12 | 58.9% (active)
Cn1c(SCC(=O)c2ccccc2)ncc(C(=O)Nc2ccc(F)cc2)c1=O | 36.4%
Cn1c(C(=O)NCCCN2CCN(c3cccc(Cl)c3)CC2)cc2c(=O)n(C)c3ccccc3c21 | 49.9% (active)
CCOc1ccc(C(C(=O)NC2CCCC2)N(C(=O)c2snc(C(N)=O)c2N)C2CCCC2)cc1 (configuration not stated) | 5.2%
COC(=O)c1ccccc1NC(=O)C1CCN(C(=O)N2CCOc3ccccc32)CC1 | 6.2%
CCn1c(SCc2cc(=O)n3ccsc3n2)nc2ccccc21 | 3%
CCCCNC(=O)c1ccc(-n2c(=S)[nH]c3ccccc3c2=O)cc1 | 43.8%
COc1cccc(Cn2cnc3c([N+](=O)[O-])c(C)c(C)cc32)c1 | 60.4% (active)
O=C(Nc1ccon1)c1nc[nH]c1C(=O)NCc1ccccc1 | -4.8%

SMILES | inhibition
CCOC(=O)c1ccc(NC(=O)c2nc[nH]c2C(=O)NCc2ccccc2)cc1 | 65% (active)
CCn1ncc(CNC(=O)C2(C)CC2(Br)Br)c1C (configuration not stated) | -4.3%
Cc1c(Cl)cnc(NC(=O)COC(=O)C2CCCC2)c1Cl | 3.7%
CC(C)(CCl)C(=O)Nc1ccc(Sc2ccc(F)cc2)cc1 | 7.4%
CCCC(=O)N(CCN1CCOCC1)c1nc2ccc(OCC)cc2s1 | -2.6%
COc1ccc(C)cc1S(=O)(=O)N(CC(=O)Nc1cccc([N+](=O)[O-])c1)c1ccc(C)cc1 | -5.5%
O=C(CCCCCn1c(=O)[nH]c2ccccc2c1=O)NCCc1c[nH]c2ccccc12 | 58.3% (active)
CC(C)C[C@H](CO)Nc1nc(N(C)c2cccc(Cl)c2)c2ncn(C(C)C)c2n1 | 24.1%
CCn1c(CNC(=O)c2cc(OC)c(OC)c(OC)c2)cc2cc(C)ccc21 | 5.6%
O=C(N/N=C/c1ccccc1O)/C(=C/c1ccccc1)CCO | 4.1%
CN(C)CCCN(C(=O)c1ccc(S(=O)(=O)N2CCCCCC2)cc1)c1nc2ccc(Br)cc2s1 | 67% (active)
C#CCOCCOCCOCCNc1nc(N2CCN(C(=O)Cn3cc(CCCCN)nn3)CC2)nc(N2CCN(C(=O)[C@H](CCCCN)n3cc(CCC(=O)O)nn3)CC2)n1 | 3.6%
FC(F)(F)c1cccc(Nc2ncnc3ccccc23)c1 | 11.1%
C#CCOCCOCCOCCNc1nc(N2CCN(C(=O)[C@H](CCC(=O)O)n3cc(C(N)CO)nn3)CC2)nc(N2CCN(C(=O)[C@H](Cc3ccc(O)cc3)n3cc(C(N)[C@H](C)CC)nn3)CC2)n1 (some centres not stated) | -1.7%
O=C(c1ccccc1)N1CCC(CC2CC(c3ccc(Cl)cc3)=NO2)(C(=O)NCC2CCCCC2)CC1 (configuration not stated) | 4.7%
CC1CN(C(=O)CCC(=O)NC2CCN(Cc3ccccc3)CC2)c2ccccc2O1 (configuration not stated) | 4.7%
S=C(c1ccc(-c2ccccc2)o1)N1CCCCC1 | -13.9%
CCOC(=O)CNC(=O)CN1C(=O)CCSc2ccccc21 | 8.8%
CC(Sc1nnnn1C1CCCCC1)C(=O)O (configuration not stated) | -4.9%
COc1ccc(C=C(C#N)C#N)c(CSc2ccccn2)c1 | 3.1%
CCc1c(C)nc(SCC(=O)NC2CCCC2)[nH]c1=O | -1.8%
O=S(=O)(Cc1cc(Sc2ccccc2)nc(-c2ccccc2)n1)c1ccccc1 | -3.4%

SMILES | inhibition
CN(C)c1nc(-c2cccnc2)nc(-c2ccc(Cl)cc2)c1C#N | -0.5%
CCOc1ccc(N(CC(=O)NCCc2ccc(OC)cc2)S(C)(=O)=O)cc1 | 3.8%
c1ccc(-n2nnnc2-c2cccnc2)cc1 | 16.1%
CCCCNc1nc2c(c(=O)n(C)c(=O)n2C)n1Cc1cccc(OC)c1 | 21.5%
O=C(NNC(=O)c1cc(-c2ccccc2Cl)nc2ccccc12)c1csc(N2CCOCC2)n1 | 1.5%
C#CCOCCOCCOCCNc1nc(N2CCN(C(=O)C([C@@H](C)CC)n3cc(C(N)COC(=O)C(F)(F)F)nn3)CC2)nc(N2CCN(C(=O)[C@H](CCCCN)n3cc(C(N)CC(C)C)nn3)CC2)n1 (some centres not stated) | 108% (active)
CCC(C(=O)NC1CCCC1)N(C(=O)c1snc(C(N)=O)c1N)c1ccc2c(c1)OCCO2 (configuration not stated) | 86.7% (active)
O=C(NCC(=O)N(c1ccccc1)C(C(=O)NCC1CCCO1)c1ccccc1)c1cccs1 (configuration not stated) | -2.5%
CCc1ccc2nc(N(CCCN(C)C)C(=O)c3ccc4c(c3)OCCO4)sc2c1 | 21.3%
Cc1cccc(Nc2nc(NCCO)nc(N3CCCC3)n2)c1 | 11.1%
CN(C)CCCN(C(=O)c1ccc(S(=O)(=O)N2CCCCCC2)cc1)c1nc2cc3c(cc2s1)OCCO3 | 85.8% (active)
O=C1c2cccc3cccc(c23)C(=O)N1CCCCCc1n[nH]c(=S)o1 | -1.2%
CCSCc1nc(N)nc(NCCc2ccccc2)n1 | 8.1%
CNc1nc(Nc2ccc(C)c(Cl)c2)nc(N)c1[N+](=O)[O-] | 9.3%
Oc1ccccc1-c1cc(-c2ccc(Cl)cc2)n[nH]1 | 14.2%
Cc1c(CN2CCC(CO)(CCOc3ccccc3)CC2)[nH]c2ccc(Cl)cc12 | 72.1% (active)
COc1ccc(C)cc1NC(=S)Nc1ccccc1SC | -7.3%
Cc1ccc(-c2noc(CCC(=O)Nc3ccccc3N3CCN(C)CC3)n2)cc1 | 71.9% (active)
CCCC[C@@H]1CN=C(N)N1CCCC | -4.4%
CC[C@@H](C)[C@@H]1CN([C@@H](C)CN2CCC[C@H]2CN2C(N)=NC[C@H]2C(C)C)C(=N)N1CCc1ccc(Cl)c(Cl)c1 | 50.1% (active)
Cc1ccc2c(c1)C(c1ccccc1)N(C(=O)c1ccc(S(=O)(=O)N3CCOCC3)cc1)CC(=O)N2 (configuration not stated) | 0.9%
